Laboratory results: PubChem BioAssay (Tox21)
“And” between values parts separate entries of the source, which are not always exact repeats. Equal entries are not always repeated. Records with an inconclusive call do not appear. The source made the active and inactive calls. Unless noted, calls come from the whole dose curve; as a rule, active = well fitted curve in the direction sought with a large enough effect in the repeat runs; inconclusive = weak or mixed curves; inactive = no such curve, though single readings can be large; an effect the other way counts as inactive or inconclusive.

Columns and labels:
[1] = molecular target: Acetylcholinesterase (Homo sapiens) (UniProt P22303); assay: Acetylcholinesterase (AChE) small molecule antagonists: enzyme-based qHTS assay with human liver microsomes (AID 1347399; calls by dose curve; note: nearly all actives have a fitted effect of over 60% in size); details: Potency: qHTS inhibition
Summary of the method: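 Recombinant human AChE (50 mU/mL in the enzyme mix) and human liver microsomes (0.25 mg/mL final) were preincubated with compound and NADPH (0.25 mg/mL final) for 30 min at 37 C. Acetylthiocholine/DTNB was then added; thiocholine was read colorimetrically after 10 min at room temperature.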

[2] = molecular target: Cytochrome P450 2D6 (Homo sapiens) (UniProt P10635); assay: Cytochrome P450 Family 2 Subfamily D Member 6 (CYP2D6) small molecule antagonists: luciferase reporter qHTS assay (AID 1671196); note: nearly all actives have a fitted effect of over 50% in size; note: potency is the fitted concentration of half-maximal effect; for activity change, negative = inhibition: series mostly up to about 120 µM
Summary of the method: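 Test chemicals meet CYP2D6 plus proluciferin substrate (10 min, RT); NADPH regenerating solution then drives turnover for 1 h. Detection reagent halts the reaction; luminescence measured after 20 min.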

[3] = molecular target: Cytochrome P450 2C19 (Homo sapiens) (UniProt P33261); assay: Cytochrome P450 Family 2 Subfamily C Member 19 (CYP2C19) small molecule antagonists: luciferase reporter qHTS assay (AID 1671197); note: nearly all actives have a fitted effect of over 65% in size; note: potency is the fitted concentration of half-maximal effect; for activity change, negative = inhibition: series mostly up to about 120 µM
Summary of the method: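 CYP2C19 P450-Glo, 1536-well qHTS. Cpd + enzyme/proluciferin substrate 10 min RT; + NADPH regen, 37C 1 h; stop with luciferin detection reagent, 20 min RT, luminescence (RLU). Pos ctrl ketoconazole.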

[4] = molecular target: Cytochrome P450 2C9 (Homo sapiens) (UniProt P11712); assay: Cytochrome P450 Family 2 Subfamily C Member 9 (CYP2C9) small molecule antagonists: luciferase reporter qHTS assay (AID 1671198); note: nearly all actives have a fitted effect of over 50% in size; note: potency is the fitted concentration of half-maximal effect; for activity change, negative = inhibition: series mostly up to about 120 µM
Summary of the method: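 CYP2C9 activity was measured with a P450-Glo proluciferin substrate. Enzyme–substrate mix was held with compound for 10 min at room temperature, then NADPH regeneration solution was added for 1 h at 37C. Luciferin product was read as luminescence.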

[5] = molecular target: Voltage-gated inwardly rectifying potassium channel KCNH2 (Homo sapiens) (UniProt Q12809); assay: Human Ether-a-go-go-Related Gene (hERG) channel small molecule antagonists: fluorescence cell-based qHTS assay (AID 1671200); note: nearly all actives have a fitted effect of over 50% in size; note: potency is the fitted concentration of half-maximal effect; for activity change, negative = inhibition: series mostly up to about 77 µM
Summary of the method: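 Thallium flux as potassium surrogate: FluxOR II dye loaded 1 h at room temperature into hERG-expressing U2OS cells, then stimulus buffer added after 10 min. Kinetic 480 nm excitation/540 nm emission read, 2 min.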

[6] = molecular target: Cytochrome P450 3A4 (Homo sapiens) (UniProt P08684); assay: Cytochrome P450 Family 3 Subfamily A Member 4 (CYP3A4) small molecule antagonists: luciferase reporter qHTS assay (AID 1671201); note: nearly all actives have a fitted effect of over 50% in size; note: potency is the fitted concentration of half-maximal effect; for activity change, negative = inhibition: series mostly up to about 120 µM
Summary of the method: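 Recombinant human CYP3A4 converts a proluciferin substrate to luciferin over 1 h at room temperature after NADPH regeneration solution is added (compound preincubated 10 min); detection reagent stops reaction, luminescence read 20 min later as relative units.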

[7] = molecular target: Cytochrome P450 1A2 (Homo sapiens) (UniProt P05177); assay: Cytochrome P450 Family 1 Subfamily A Member 2 (CYP1A2) small molecule antagonists: luciferase reporter qHTS assay (AID 1671199); note: nearly all actives have a fitted effect of over 50% in size; note: potency is the fitted concentration of half-maximal effect; for activity change, negative = inhibition: series mostly up to about 120 µM
Summary of the method: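 Steps: enzyme-substrate mix dispensed; test compounds and furafylline control pinned in; 10 min room temperature; NADPH regeneration solution added, 1 h; reaction stopped with luciferin detection reagent; luminescence read after 20 min.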
% is set by controls: 0 for no effect and ±100 for the full control effect.

Chain of Acetylcholinesterase (Homo sapiens) (P22303 whole entry, looked up): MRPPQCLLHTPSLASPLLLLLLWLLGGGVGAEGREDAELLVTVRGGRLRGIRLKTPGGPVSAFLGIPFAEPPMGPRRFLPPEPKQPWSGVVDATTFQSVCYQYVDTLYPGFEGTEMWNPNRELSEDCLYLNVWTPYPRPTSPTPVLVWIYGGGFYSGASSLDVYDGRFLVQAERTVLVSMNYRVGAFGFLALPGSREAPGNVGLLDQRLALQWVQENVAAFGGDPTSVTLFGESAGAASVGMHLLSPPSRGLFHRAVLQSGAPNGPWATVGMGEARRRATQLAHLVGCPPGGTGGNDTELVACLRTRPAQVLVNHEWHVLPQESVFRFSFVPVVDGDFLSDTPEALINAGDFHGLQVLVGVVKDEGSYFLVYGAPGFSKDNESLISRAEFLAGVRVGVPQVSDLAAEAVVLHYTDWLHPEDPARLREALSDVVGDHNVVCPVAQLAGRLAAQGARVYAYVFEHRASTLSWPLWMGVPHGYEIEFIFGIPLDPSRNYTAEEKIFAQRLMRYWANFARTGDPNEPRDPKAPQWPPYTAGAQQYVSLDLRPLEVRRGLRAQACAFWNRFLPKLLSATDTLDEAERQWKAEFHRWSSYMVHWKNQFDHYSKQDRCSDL
Chain of Cytochrome P450 1A2 (Homo sapiens) (P05177 whole entry, looked up): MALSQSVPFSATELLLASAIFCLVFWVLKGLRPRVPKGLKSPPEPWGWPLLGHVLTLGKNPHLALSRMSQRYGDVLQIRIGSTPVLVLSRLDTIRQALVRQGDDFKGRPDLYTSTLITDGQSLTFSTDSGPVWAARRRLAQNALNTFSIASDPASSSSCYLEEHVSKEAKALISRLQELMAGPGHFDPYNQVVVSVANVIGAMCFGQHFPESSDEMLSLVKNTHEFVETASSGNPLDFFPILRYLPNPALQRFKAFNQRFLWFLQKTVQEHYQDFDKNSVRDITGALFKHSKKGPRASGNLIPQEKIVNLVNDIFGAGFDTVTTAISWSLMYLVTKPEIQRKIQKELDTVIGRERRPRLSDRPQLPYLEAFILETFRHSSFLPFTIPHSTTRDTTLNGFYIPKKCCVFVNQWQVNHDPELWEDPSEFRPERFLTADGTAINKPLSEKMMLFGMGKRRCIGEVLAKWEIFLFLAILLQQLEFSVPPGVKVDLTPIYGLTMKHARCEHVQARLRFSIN
Chain of Cytochrome P450 2C19 (Homo sapiens) (P33261 whole entry, looked up): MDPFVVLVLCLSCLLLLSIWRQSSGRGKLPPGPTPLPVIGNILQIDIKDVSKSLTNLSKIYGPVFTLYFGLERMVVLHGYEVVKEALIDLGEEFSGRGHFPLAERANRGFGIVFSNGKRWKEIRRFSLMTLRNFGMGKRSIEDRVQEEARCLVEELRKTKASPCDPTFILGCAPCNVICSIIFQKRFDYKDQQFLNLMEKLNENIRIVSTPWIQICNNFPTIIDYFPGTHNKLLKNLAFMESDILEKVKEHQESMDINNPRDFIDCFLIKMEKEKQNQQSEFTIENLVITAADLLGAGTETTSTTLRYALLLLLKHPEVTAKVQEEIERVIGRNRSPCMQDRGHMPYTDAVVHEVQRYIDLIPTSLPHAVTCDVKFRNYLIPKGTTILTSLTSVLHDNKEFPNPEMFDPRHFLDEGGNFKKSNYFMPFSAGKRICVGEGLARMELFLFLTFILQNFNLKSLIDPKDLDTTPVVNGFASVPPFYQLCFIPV
Chain of Cytochrome P450 3A4 (Homo sapiens) (P08684 whole entry, looked up): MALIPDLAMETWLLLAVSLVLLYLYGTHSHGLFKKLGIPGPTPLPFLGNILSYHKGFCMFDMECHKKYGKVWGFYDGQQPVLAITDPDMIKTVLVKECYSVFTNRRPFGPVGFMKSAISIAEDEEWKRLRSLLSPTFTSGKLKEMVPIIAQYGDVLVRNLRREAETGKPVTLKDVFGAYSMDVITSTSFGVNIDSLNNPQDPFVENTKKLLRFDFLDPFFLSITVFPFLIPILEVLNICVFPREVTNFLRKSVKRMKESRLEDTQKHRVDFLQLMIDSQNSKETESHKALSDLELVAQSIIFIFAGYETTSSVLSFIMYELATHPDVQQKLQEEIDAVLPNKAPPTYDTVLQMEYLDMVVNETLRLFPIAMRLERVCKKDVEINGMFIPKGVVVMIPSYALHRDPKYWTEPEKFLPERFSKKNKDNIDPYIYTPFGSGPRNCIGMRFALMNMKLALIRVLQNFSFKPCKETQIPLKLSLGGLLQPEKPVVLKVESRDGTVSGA
Chain of Cytochrome P450 2D6 (Homo sapiens) (P10635 whole entry, looked up): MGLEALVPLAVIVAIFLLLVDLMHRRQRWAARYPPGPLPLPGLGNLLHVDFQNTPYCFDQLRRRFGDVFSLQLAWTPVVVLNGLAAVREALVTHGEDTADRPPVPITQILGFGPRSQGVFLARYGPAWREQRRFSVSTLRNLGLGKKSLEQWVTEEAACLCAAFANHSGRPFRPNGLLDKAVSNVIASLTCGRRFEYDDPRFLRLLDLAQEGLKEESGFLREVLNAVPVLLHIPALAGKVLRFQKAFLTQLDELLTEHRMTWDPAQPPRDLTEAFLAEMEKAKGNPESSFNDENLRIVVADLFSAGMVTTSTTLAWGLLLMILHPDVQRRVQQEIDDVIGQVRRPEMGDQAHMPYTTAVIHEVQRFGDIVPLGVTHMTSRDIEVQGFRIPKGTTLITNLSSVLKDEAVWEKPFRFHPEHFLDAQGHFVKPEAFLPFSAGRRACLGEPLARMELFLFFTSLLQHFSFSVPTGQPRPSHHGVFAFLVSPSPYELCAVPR
Chain of Cytochrome P450 2C9 (Homo sapiens) (P11712 whole entry, looked up): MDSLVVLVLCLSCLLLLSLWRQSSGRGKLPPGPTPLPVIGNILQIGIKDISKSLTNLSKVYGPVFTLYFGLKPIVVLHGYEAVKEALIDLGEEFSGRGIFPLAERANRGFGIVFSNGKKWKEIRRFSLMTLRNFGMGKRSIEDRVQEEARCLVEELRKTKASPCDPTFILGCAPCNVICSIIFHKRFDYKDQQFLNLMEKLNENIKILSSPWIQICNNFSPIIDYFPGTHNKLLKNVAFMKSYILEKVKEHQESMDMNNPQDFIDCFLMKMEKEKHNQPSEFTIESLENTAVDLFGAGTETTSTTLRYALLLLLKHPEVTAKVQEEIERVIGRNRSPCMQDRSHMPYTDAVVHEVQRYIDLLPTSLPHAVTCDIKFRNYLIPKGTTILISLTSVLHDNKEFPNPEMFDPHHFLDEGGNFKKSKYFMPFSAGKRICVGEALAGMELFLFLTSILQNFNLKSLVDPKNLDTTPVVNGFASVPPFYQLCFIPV
Chain of Voltage-gated inwardly rectifying potassium channel KCNH2 (Homo sapiens) (Q12809 whole entry, looked up): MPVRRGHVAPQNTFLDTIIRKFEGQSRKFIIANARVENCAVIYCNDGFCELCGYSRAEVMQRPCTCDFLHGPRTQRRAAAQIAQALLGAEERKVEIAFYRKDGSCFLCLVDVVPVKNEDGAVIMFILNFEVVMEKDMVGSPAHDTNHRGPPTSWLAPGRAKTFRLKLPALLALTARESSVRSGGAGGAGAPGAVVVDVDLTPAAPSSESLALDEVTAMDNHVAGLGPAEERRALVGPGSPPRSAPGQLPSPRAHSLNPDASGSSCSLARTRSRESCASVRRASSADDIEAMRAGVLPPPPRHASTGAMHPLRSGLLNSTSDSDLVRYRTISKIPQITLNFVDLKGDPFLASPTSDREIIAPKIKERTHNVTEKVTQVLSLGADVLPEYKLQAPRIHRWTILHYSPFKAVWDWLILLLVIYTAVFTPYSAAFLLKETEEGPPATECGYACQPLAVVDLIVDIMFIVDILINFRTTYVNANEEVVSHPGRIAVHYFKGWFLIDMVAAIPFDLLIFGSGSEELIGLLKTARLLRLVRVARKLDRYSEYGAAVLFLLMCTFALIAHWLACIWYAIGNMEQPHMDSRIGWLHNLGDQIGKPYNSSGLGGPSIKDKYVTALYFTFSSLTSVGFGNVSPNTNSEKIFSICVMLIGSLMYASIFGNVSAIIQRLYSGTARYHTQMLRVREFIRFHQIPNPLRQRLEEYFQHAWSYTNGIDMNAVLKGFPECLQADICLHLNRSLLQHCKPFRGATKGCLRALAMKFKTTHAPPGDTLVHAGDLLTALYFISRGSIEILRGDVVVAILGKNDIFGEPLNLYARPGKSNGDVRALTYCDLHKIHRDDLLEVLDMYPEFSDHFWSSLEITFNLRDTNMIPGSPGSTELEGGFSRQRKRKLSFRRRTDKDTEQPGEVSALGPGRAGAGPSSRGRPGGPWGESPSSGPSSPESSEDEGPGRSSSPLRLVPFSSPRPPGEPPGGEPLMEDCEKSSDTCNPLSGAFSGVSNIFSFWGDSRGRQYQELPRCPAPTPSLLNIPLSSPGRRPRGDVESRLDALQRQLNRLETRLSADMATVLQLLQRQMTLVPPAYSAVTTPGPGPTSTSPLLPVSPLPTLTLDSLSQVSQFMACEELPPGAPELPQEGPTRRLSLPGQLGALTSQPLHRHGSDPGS

O=[N+]([O-])c1cc(Cl)ccc1Cl
inactive: Potency [1] | Potency [2] | Potency [3] | Potency [4] | Potency [5] | Potency [6]

O=C(CCl)Nc1ccccc1
inactive: Potency [1] | Potency [3] | Potency [4] | Potency [5] | Potency [6]
active: Potency [2] 39.9 µM

ClC(Cl)=C(Cl)Cl
inactive: Potency [1] | Potency [2] | Potency [3] | Potency [4] | Potency [5] | Potency [6]

C[C@@H]1O[C@@H](O[C@H]2C[C@@H](O)[C@]3(CO)[C@H]4[C@H](O)C[C@]5(C)[C@@H](C6=CC(=O)OC6)CC[C@]5(O)[C@@H]4CC[C@]3(O)C2)[C@H](O)[C@H](O)[C@H]1O
inactive: Potency [1] | Potency [2] | Potency [3] | Potency [4] | Potency [5] | Potency [6]

O=C(Nc1ccc2[nH]ccc2c1)c1cc2cc(F)ccc2n1Cc1cccc(F)c1
inactive: Potency [1] | Potency [5]
active: Potency [2] 15.9 µM | Potency [3] 6.33 µM | Potency [4] 3.56 µM | Potency [6] 2.52 µM

Fc1ccc(Oc2ccnc3cc(Cl)cc(Cl)c23)cc1
inactive: Potency [1]
active: Potency [2] 35.6 µM | Potency [3] 20 µM | Potency [4] 31.7 µM | Potency [7] 0.71 µM | Potency [5] 24.5 µM | Potency [6] 63.3 µM

C=CCOC(N)=O
inactive: Potency [1] | Potency [2] | Potency [3] | Potency [4] | Potency [5] | Potency [6]

CC(=[OH+])/C=C(/C)[O-].CC(=[OH+])/C=C(\C)[O-].CC(=[OH+])/C=C(\C)[O-].[Al]
inactive: Potency [1] | Potency [2] | Potency [3] | Potency [4] | Potency [7] | Potency [5] | Potency [6]

S=C=Nc1cccc2ccccc12
inactive: Potency [1] | Potency [5]
active: Potency [2] 14 µM | Potency [3] 2.8 µM | Potency [4] 4.98 µM | Potency [6] 3.14 µM

O=C/C(Cl)=C(/Cl)C(=O)O
inactive: Potency [1] | Potency [2] | Potency [3] | Potency [4] | Potency [7] | Potency [5] | Potency [6]

CC(C)CC(C)(c1ccc(O)cc1)c1ccc(O)cc1
active: Potency [3] 35.7 µM and 22.4 µM | Potency [4] 28.3 µM and 17.8 µM | Potency [6] 17.9 µM and 31.7 µM
inactive: Potency [1] | Potency [2] | Potency [7]

CCOC(=O)CC(=O)CCl
inactive: Potency [1] | Potency [2] | Potency [3] | Potency [4] | Potency [5] | Potency [6]

Brc1c(Br)c(Br)c(Oc2c(Br)c(Br)c(Br)c(Br)c2Br)c(Br)c1Br
inactive: activity change, negative = inhibition [1] -0.487% [at 23.6 µM] | activity change, negative = inhibition [2] 0.431% [at 23.6 µM] | activity change, negative = inhibition [3] 12.5% [at 23.6 µM] | activity change, negative = inhibition [4] -7.81% [at 23.6 µM] | activity change, negative = inhibition [5] -0.0422% [at 15.8 µM] | activity change, negative = inhibition [6] 2.2% [at 23.6 µM]

Cn1[nH]nnc1=S
inactive: Potency [1] | Potency [2] | Potency [5] | Potency [6]
active: Potency [3] 56.4 µM

COP(=S)(OC)Oc1cc(Cl)c(Br)cc1Cl
inactive: Potency [1] | Potency [2]
active: Potency [4] 5.64 µM | Potency [7] 11.2 µM

N#Cc1ccccc1Cl
inactive: Potency [1] | Potency [2] | Potency [3] | Potency [7] | Potency [5] | Potency [6]

O=[N+]([O-])c1c2ccccc2cc2ccccc12
inactive: Potency [1] | Potency [5]
active: Potency [2] 2.22 µM | Potency [4] 11.1 µM | Potency [7] 0.3 µM

CC(C)(C)C(O)/C(=C\c1ccc(Cl)cc1Cl)n1cncn1 (centres undefined)
active: Potency [2] 34.2 µM | Potency [3] 0.0342 µM | Potency [7] 38.4 µM | Potency [6] 0.272 µM
inactive: Potency [1]

CN(C)c1ccc(N=Nc2ccccc2)cc1
active: Potency [2] 40 µM | Potency [3] 20 µM | Potency [7] 3.56 µM
inactive: Potency [1] | Potency [5] | Potency [6]

BrC(Br)Br
active: Potency [2] 25.2 µM | Potency [7] 44.8 µM
inactive: Potency [1] | Potency [3] | Potency [5]

CC(=O)/C=C/c1ccc2c(c1)OCO2
active: Potency [2] 25.3 µM | Potency [3] 14.2 µM | Potency [7] 0.226 µM | Potency [6] 2.53 µM
inactive: Potency [1] | Potency [5]

CC1(c2ccc(Oc3ccccc3)cc2)OC(=O)N(Nc2ccccc2)C1=O (centres undefined)
active: Potency [3] 12.7 µM | Potency [4] 8.99 µM | Potency [6] 11.3 µM
inactive: Potency [1] | Potency [2]

CC(C)[C@H](C(=O)O[C@H](C#N)c1cccc(Oc2ccccc2)c1)c1ccc(Cl)cc1
active: Potency [3] 7.96 µM
inactive: Potency [1] | Potency [2] | Potency [5] | Potency [6]

O=c1oc2ccccc2c(O)c1Cc1c(O)c2ccccc2oc1=O
active: Potency [7] 24.5 µM
inactive: Potency [1] | Potency [2] | Potency [3] | Potency [5] | Potency [6]

C=COCCCl
inactive: Potency [1] | Potency [2] | Potency [3] | Potency [5] | Potency [6]

CCOc1cc(C(C)(C)C)ccc1C1COC(c2c(F)cccc2F)=N1 (centres undefined)
active: Potency [2] 5.43 µM | Potency [3] 3.42 µM | Potency [5] 13.3 µM | Potency [6] 0.0683 µM
inactive: Potency [1]
